According to PubChem BioAssay AID1903 (Southern Research Specialized Biocontainment Screening …, 2009):
In all, about 310,000 compounds went through this assay and about 1,200 (0.39%) were called active. No rule for the calls is given here. Not all results are given here. Potency and affinity values are given separately.

Biological target: Large T antigen (Simian virus 40) (UniProt P03070)
Assay: TAg ATPase/helicase activity blockers – biochemical (AID 1903)
Details: SV40 large T antigen ATPase/helicase inhibition assay; at 20 µM; hits give high values

Chain of Large T antigen (Simian virus 40) (P03070 whole entry, looked up): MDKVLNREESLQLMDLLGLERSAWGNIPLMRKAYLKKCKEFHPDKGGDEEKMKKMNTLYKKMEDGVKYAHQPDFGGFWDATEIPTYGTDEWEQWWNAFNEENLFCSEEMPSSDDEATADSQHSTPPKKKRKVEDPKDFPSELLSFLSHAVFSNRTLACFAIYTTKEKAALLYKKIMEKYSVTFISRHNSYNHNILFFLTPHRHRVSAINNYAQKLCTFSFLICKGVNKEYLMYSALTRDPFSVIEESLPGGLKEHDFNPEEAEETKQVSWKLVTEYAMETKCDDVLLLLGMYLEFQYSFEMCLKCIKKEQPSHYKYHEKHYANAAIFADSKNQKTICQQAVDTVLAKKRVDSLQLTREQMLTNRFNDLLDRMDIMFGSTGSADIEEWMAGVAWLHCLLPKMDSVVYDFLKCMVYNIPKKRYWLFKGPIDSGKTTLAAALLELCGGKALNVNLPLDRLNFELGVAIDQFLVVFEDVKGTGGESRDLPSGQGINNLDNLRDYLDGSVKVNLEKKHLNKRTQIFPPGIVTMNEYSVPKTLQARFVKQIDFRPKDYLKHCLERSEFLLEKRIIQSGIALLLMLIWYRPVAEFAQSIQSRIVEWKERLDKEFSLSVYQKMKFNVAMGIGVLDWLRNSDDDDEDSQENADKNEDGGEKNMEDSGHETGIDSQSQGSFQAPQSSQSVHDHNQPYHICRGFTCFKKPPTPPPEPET

inhibition, inactive:
Cc1ccc(-n2cccc2/C=C2/NC(=O)N(CC(=O)Nc3cccc(C)c3)C2=O)cc1 10.3%, Cc1cccc(NC(=O)CN2C(=O)N/C(=C\c3cccn3-c3cccc(C(=O)O)c3)C2=O)c1 3.89%, COC(=O)C1CCN(Cc2ccc(C)cc2)CC1 3.14%, N#C/C(=C/Nc1ccccc1F)S(=O)(=O)c1ccc(Cl)cc1 -5.3%, COc1ccc(-c2cnnn2-c2ccc(NC(=O)/C=C/c3ccc(OC)c(OC)c3)cc2)cc1 4.37%, CC(Oc1ccc(Cl)cc1Cl)C(=O)NCCCN(C)C (stereo not drawn) 13.2%, O=C(O)c1ccc(-c2ccc(OS(=O)(=O)c3ccccc3F)cc2)cc1 -2.26%, O=C(O)Cc1ccc(O)c(F)c1 11.8%, CC(=O)Nc1ccc(S(=O)(=O)N2CCN(Cc3cccnc3)CC2)cc1 0.357%, Cc1scc(C(=O)NNC(=S)NCC2CCCO2)c1-c1ccccc1 (stereo not drawn) 11.4%, CN=c1scc(C)n1/N=C/c1ccc2c(c1)OCO2 11.5%, CCN=c1scc(-c2ccco2)n1/N=C/c1ccc(OC)c(O)c1 19.6%, Cc1nnc(C)n1/N=C/c1ccc(O)cc1 -1.45%, CCN=c1scc(-c2ccco2)n1/N=C/c1ccc(O)cc1 11.2%, CN=c1scc(C)n1/N=C/c1ccc(O)c(O)c1O 7.3%, CN=c1scc(-c2cccs2)n1/N=C/c1ccccc1O 6.26%, CC1Oc2ccccc2N(CC(=O)N2CCCC2)C1=O (stereo not drawn) 2.95%, O=C1Cn2c(nc3ccccc32)N1c1ccccc1F 5.32%, Cc1cc[n+](CC(=O)Nc2ccccc2)cc1 -1.49%, COc1ccc(Nc2nc(N)c([N+](=O)[O-])c(NCc3ccccc3)n2)cc1 2.61%, CCCC12CN(C(=O)c3ccc(OC)cc3)CC(C)(CN(C(=O)c3ccc(OC)cc3)C1)C2=O 14.8%, COc1ccc(CONc2ncnc3nonc23)cc1[N+](=O)[O-] 24.5%, O=c1cc(-c2ccccc2)oc2cc(O)cc(O)c12 3.39%, O=c1c(O)c(-c2cc(O)c(O)c(O)c2)oc2cc(O)cc(O)c12 14.3%, O=c1cc(-c2ccc(O)cc2)oc2cc(O)cc(O)c12 5.06%, O=c1c(O)c(-c2ccc(O)cc2)oc2cc(O)cc(O)c12 2.71%, Cc1cccc(/C=C2\CCC(C3CCCC3)C2=O)c1 (stereo not drawn) 1.68%, CCN(CC)C(=O)c1cc(Cl)ccn1 -2.78%, O=C(NCC1CCCO1)c1cc(S(=O)(=O)Nc2ccc(Br)cc2)ccc1Cl (stereo not drawn) -4.53%, COC(=O)C1C(=O)NC(SC)=C(C#N)C1c1ccccc1F (stereo not drawn) 10.2%, CCOC(=O)C1C(=O)NC(SC)=C(C#N)C1c1ccccc1F (stereo not drawn) 13.4%, COc1ccccc1/C=C(/C(=O)OCC(=O)Nc1cc(C)ccc1C)c1ccccc1 5.11%, CCOC(=O)C(=CNc1ccc(NC2=NCC(C)S2)cc1)C(=O)OCC (stereo not drawn) 12%, CC1CN=C(Nc2cccc(S(=O)(=O)N(C)C)c2)S1 (stereo not drawn) 21.1%, Cc1cccc2cc3c(nc12)-c1ccccc1C3=O 7.99%, Cc1ccc(Cl)c(OC(=O)C2CSC3(C)CCC(=O)N23)c1 (stereo not drawn) 28%, CC(C)Sc1nc2ccccc2n1CC(=O)NCc1ccc2c(c1)OCO2 10.4%, O=C(c1cnn(-c2ccccc2)c1)c1ccccc1O -1.98%, O=C(O)/C=C/c1cnn(-c2ccccc2)c1 6.6%, CCN(CC)S(=O)(=O)c1ccc(N=Nc2c(N)[nH]c(=O)[nH]c2=O)cc1 12.4%, O=C(CCn1c(=S)[nH]c2ccccc2c1=O)NCCc1ccccc1 4.97%, O=C(CCn1c(=S)[nH]c2ccccc2c1=O)NCCc1ccc(Cl)cc1 7.2%, CC(=O)NC(CC(=O)N1CCCC1)c1ccccc1 (stereo not drawn) 21.8%, O=C(NCc1ccc2c(c1)OCO2)c1ccc2c(c1)S(=O)(=O)c1ccccc1C2=O 0.8%, Cn1c(=O)oc2cc(S(=O)(=O)NC3CCCCC3)ccc21 -17.1%, Cn1c(=O)oc2cc(S(=O)(=O)NC3CCCCCCC3)ccc21 -1.85%, CCCCC(=O)Nc1ccc(C(=O)NCCc2ccc(S(N)(=O)=O)cc2)cc1 1.78%, N=c1c2c(ncn1Cc1ccco1)Oc1cc(O)ccc1C2c1ccccc1 (stereo not drawn) 26.2%, O=C1NN(c2ccccc2)C(=O)/C1=C/c1cccs1 28.5%, O=C1NN(c2ccccc2)C(=O)/C1=C\c1ccccc1 17.5%, COc1ccc(-c2nc(CS(=O)(=O)CC(=O)NCCCc3ccccc3)c(C)o2)cc1 -0.82%, O=C(OCC(=O)N1CCCc2ccccc21)c1cc(S(=O)(=O)N2CCOCC2)ccc1Cl 15.5%, O=C(COc1ccc2ccccc2c1Br)NCc1ccccn1 9.07%, Cc1cccc(C)c1NS(=O)(=O)c1cc2c3c(c1)CC(=O)N3CCC2 -3.87%, CN(C)c1ccc(S(=O)(=O)c2ccc(Cl)cc2)cc1 1.2%, CCN(CC)S(=O)(=O)c1cc(NS(=O)(=O)c2cccc(Cl)c2)ccc1C 2.93%, Cc1ccc(S(=O)(=O)Nc2ccc(N(C)C)cc2)cc1 37.5%, CN(C)c1ccc(NS(=O)(=O)c2cc(Cl)ccc2Cl)cc1 25.6%, Cc1ccc(NS(=O)(=O)c2cc3c4c(c2)CC(=O)N4CCC3)cc1C 7.5%, O=C(CN1C(=O)C(=O)N(Cc2ccco2)C1=O)c1c[nH]c2ccccc12 28.3%, C=CCc1ccc(OCCOCCOc2ccccc2[N+](=O)[O-])c(OC)c1 -1.8%, C=CCOc1ccc(C2c3c(oc4ccccc4c3=O)C(=O)N2CCCN2CCOCC2)cc1 (stereo not drawn) 10.1%, O=C(COn1nnc2ccc(Cl)cc21)Nc1ccc(F)cc1 19.7%, COc1cc(/C=C2\N=C(C)OC2=O)cc(Cl)c1OC(C)=O 13.6%, CC(=O)NC1CC2CCCC(C1)N2S(=O)(=O)c1cccc(F)c1 (stereo not drawn) 2.38%, COc1ccc(S(=O)(=O)Nc2cccc(-c3ccc4nncn4n3)c2)c(OC)c1 12.4%, Cc1ccc(Nc2c(-c3ccc(C)o3)nc3ncccn23)cc1 33.8%, Brc1ccc(-c2nc3ncccn3c2NC2CCCCC2)o1 12.4%, Cc1ccc(-n2cc(CCCCCCCCC(=O)O)nn2)cc1 8.47%, COc1ccc(/C=N/NC(=O)CN2CCSCC2)c(OC)c1 17.5%, COc1ccc(NC(=O)/C=C/C(=O)O)cc1Cl 4.09%, COC(=O)/C=C/C(=O)Nc1cccc(C(F)(F)F)c1 17.3%, O=C(CCCC(=O)c1ccc(O)cc1)c1ccc(O)cc1 9%, CCCCC(=O)c1ccc(O)cc1 4.42%, COc1ccc(N2CCN(C(=O)C3COc4ccccc4O3)CC2)cc1 (stereo not drawn) 15.2%, O=C(O)CCCC(=O)N(Cc1ccccc1)Cc1ccccc1 8.76%, COc1ccc(OC)c(S(=O)(=O)N2CCC(C(=O)N3CCc4ccccc4C3)CC2)c1 -3.29%, Cc1ccc(C(=O)Nc2nc(=O)n(C(=O)c3ccccc3Cl)s2)cc1 6.99%, COc1ccc(Nc2cc(Nc3ccc(OC)cc3)ncn2)cc1 6.82%, CN(C)c1ccc(Nc2ccc([N+](=O)[O-])cn2)cc1 32.5%, COc1ccc(S(=O)(=O)N2CCCN(CC(=O)Nc3ccc4c(c3)OCO4)CC2)cc1 -44.5%, O=C(COC(=O)C1=COCCO1)NC1CCCCC1 4.07%, COC(=O)C1=C(C)N=c2s/c(=C3\C(=O)Nc4ccccc43)c(=O)n2C1c1ccccc1 (stereo not drawn) 12.3%, CCOC(=O)C1=C(C)N=c2s/c(=C3/C(=O)Nc4ccccc43)c(=O)n2C1c1ccc(C)cc1 (stereo not drawn) 24.6%, O=C(CCCC(=O)NCCc1ccccc1)NCCc1ccccc1 3.18%, Cc1ccc(-c2noc(C3CCCN(S(=O)(=O)c4ccc5ccccc5c4)C3)n2)o1 (stereo not drawn) -0.86%, Cc1ccc(S(=O)(=O)N2CCCC(c3nc(-c4ccc(C)o4)no3)C2)cc1 (stereo not drawn) 6.08%, CC(C)(C)c1cc(-c2nc(N)nc(N)n2)cc(C(C)(C)C)c1 6.71%, COc1cccc(CN2CCCC(N3CCc4ccccc4C3)C2)c1O (stereo not drawn) 11.4%, CC1CCN(C2=C(NS(=O)(=O)c3ccc(Cl)cc3)C(=O)c3ccccc3C2=O)CC1 16.2%, COc1ccc(NC(=O)Nc2ccc(O)c3ccccc23)cc1 27.9%, COc1ccc(C(=O)Nc2cccc3ccccc23)cc1 16.2%, CC1(C)Cc2ccccc2C(=C(C#N)C#N)N1 4.69%, CCOC(=O)c1ccc(NC(=O)c2cc3ccccc3o2)cc1 8.26%, O=C1N/C(=C/c2ccc(Br)cc2)C(O)=C1C=NCc1ccccc1 4.99%, O=C1N/C(=C\c2ccccc2)C(O)=C1C=NCc1ccccc1 18.3%, COC1=C(Nc2ccc(C)cc2)C(=O)c2ccccc2C1=O 3.75%, COC1=C(Nc2ccccc2)C(=O)c2ccccc2C1=O -28.6%
